For test [1], the target named is Aldehyde dehydrogenase, mitochondrial (Homo sapiens) (UniProt P05091). Nature of the test: qHTS for Inhibitors of the Aldehyde Dehydrogenase Family (ALDH2) Confirmatory screens (AID 2061303; active means well fitted inhibition curve with a large enough effect; title and protocol of this record describe different tests; further: nearly all actives have a fitted effect of over 45% in size; further: potency means the concentration at half of the fitted maximal effect).
Test [2] in a line: qHTS for Inhibitors of the Aldehyde Dehydrogenase Family (ALDH1A2, ALDH1A3, ALDH2, ALDH3A1) (AID 2061307; further: nearly all actives have a fitted effect of over 50% in size; on Potency: test system not described further here; potency means the concentration at half of the fitted maximal effect). (In general: Quantitative high-throughput screening tests each substance at several concentrations.)
Test [3] addresses Aldehyde dehydrogenase, mitochondrial (Homo sapiens) (UniProt P05091). Nature of the test: qHTS for Inhibitors of the Aldehyde Dehydrogenase Family (ALDH2) Primary screen (AID 2061308). Further: nearly all actives have a fitted effect of over 55% in size. Further: potency means the concentration at half of the fitted maximal effect.
The target in test [4] is Retinal dehydrogenase 2 (Homo sapiens) (UniProt O94788). Nature of the test: qHTS for Inhibitors of the Aldehyde Dehydrogenase Family (ALDH1A2) Confirmation screens (AID 2061314). Further: on the % scale 0 is the no-effect control and ±100 the full control effect; nearly all actives have a fitted effect of over 65% in size.
The target of test [5] is Aldehyde dehydrogenase 1A1 (Homo sapiens) (UniProt P00352). In words: qHTS for Inhibitors of the Aldehyde Dehydrogenase Family (ALDH1A1) Confirmatory screens (AID 2061316). Further: nearly all actives have a fitted effect of over 65% in size. Further: potency means the concentration at half of the fitted maximal effect.
The target of test [6] is Retinaldehyde dehydrogenase 3 (Homo sapiens) (UniProt P47895). In words: qHTS for Inhibitors of the Aldehyde Dehydrogenase Family (ALDH1A3) Primary screen (AID 2061315).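 Further: plate controls were DMSO vehicle for no effect and reference inhibitor for full effect.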
The nature of test [7]: BET inhibitor-based combinations targeting novel dependencies in MECOM-rearranged (r) AML: SET-2 cell line (AID 2202231). Further: nearly all actives have a fitted effect of over 35% in size. Further: potency means the concentration at half of the fitted maximal effect.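 On viability: plate controls were DMSO treated cells for no effect and wells without cells for full effect.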 The settings on record: SET-2 AML cells viability, CellTiter-Glo luminescence, 48 h; viability: active compounds read low, concentration not given here. Put shortly:
(§1)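 AML cell lines seeded at 500 cells/well, treated with 11-point dose curves for 48 h. Viability by CellTiter-Glo luminescence, normalised to DMSO and empty wells; activity expressed as AUC and per-cell-line Z-transformed AUC.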
A general note: Cellular ATP, detected with luciferase, serves as a proxy for viable cell number.

Test [8] in a line: BET inhibitor-based combinations targeting novel dependencies in MECOM-rearranged (r) AML: OCI-AML3 cell line (AID 2202232).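 Further: series mostly up to about 46 µM; plate controls were DMSO vehicle wells for no effect and wells without cells for full effect; nearly all actives have a fitted effect of over 35% in size.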 The settings on record: Potency: OCI-AML3 viability. Put shortly: as §1
The nature of test [9]: BET inhibitor-based combinations targeting novel dependencies in MECOM-rearranged (r) AML: MV-4-11 cell line (AID 2202233). Further: potency means the concentration at half of the fitted maximal effect; nearly all actives have a fitted effect of over 45% in size. Put shortly: (§2)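 Cells at 500/well were exposed for 48 hr to MIPE v5.0 drugs as 11-point dose curves. Viability was read by CellTiter-Glo luminescence and normalized to DMSO and empty-well controls. Activity was expressed as AUC and per-cell-line Z-AUC.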

A short description of test [10]: BET inhibitor-based combinations targeting novel dependencies in MECOM-rearranged (r) AML: HNT-34 cell line (AID 2202234).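 Further: plate controls were vehicle wells for no effect and cell-free wells for full effect; nearly all actives have a fitted effect of over 35% in size.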 Put shortly: as §2
A short description of test [11]: BET inhibitor-based combinations targeting novel dependencies in MECOM-rearranged (r) AML: UCSD-AML1 cell line (AID 2202235).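 Further: series mostly up to about 46 µM; plate controls were DMSO vehicle wells for no effect and blank wells for full effect; nearly all actives have a fitted effect of over 40% in size.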 Put shortly: as §2
A short description of test [12]: BET inhibitor-based combinations targeting novel dependencies in MECOM-rearranged (r) AML: AML-191 cell line (AID 2202236; further: nearly all actives have a fitted effect of over 35% in size; further: potency means the concentration at half of the fitted maximal effect). The procedure, abridged:
as §1

The nature of test [13]: BET inhibitor-based combinations targeting novel dependencies in MECOM-rearranged (r) AML: AML-194 cell line (AID 2202237;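 further: plate controls were vehicle wells for no effect and wells without cells for full effect; nearly all actives have a fitted effect of over 40% in size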). Put shortly:
as §1

SMILES strings stand for the structures. Inconclusive results are not listed. Values without a mark were called inactive. Activity calls are given as the source filed them. Unless noted, the call rests on the fitted dose curve; in most records, active means well fitted curve in the direction sought with a large enough effect; inconclusive means small, poorly fitted or top-dose-only effect, or another doubt; inactive means no such curve, though single readings can be large; an effect the other way counts as inactive or inconclusive.

Turning to `O=C(O)c1cccc(S(=O)(=O)Nc2nccs2)c1`, the Potency result in test [1], in test [2], in test [3], in test [4] and in test [5] was “inactive” each time.
On to `CC(C)(C)OC(=O)N1CCN(c2ccc(NCc3ccnc(-c4ccc(C#N)cc4)n3)cc2)CC1`, for which the values for the Potency in test [1], in test [2] and in [3] were 0.504 µM (active), 0.357 µM (active) and 0.282 µM (active), respectively. For the same molecule, the Potency result in test [4] and in [6] was “inactive” in each case.
In the case of `C[C@H](N)C(=O)Nc1cccc(-c2nn3c(=O)cc(N4CCNCC4)nc3s2)c1`, the Potency entry in [1], in test [2], in test [3] and in [6] was “inactive” each time.
For `FC(F)(F)c1cnc(N2CCN(C(=S)Nc3cc(Cl)ccn3)CC2)c(Cl)c1`, the Potency is 7.12 µM (active) in test [1], 5.65 µM (active) in test [2], 12.6 µM (active) in [3] and 2.52 µM (active) in test [5]. The Potency result in test [6] was “inactive”.
Turning to `Cc1ccc(CNc2ccc(N3CCN(C)CC3)cc2)cc1`, the Potency entry in test [1], in test [2], in test [3], in test [6] and in test [5] was “inactive” throughout.
For `N[C@@H](CO)C(=O)Nc1ccc(Cl)cc1C(=O)c1ccc[nH]1`, the Potency entry in test [1], in [2], in test [3] and in test [6] was “inactive” in each case.
Regarding `CC(C)N1CCc2c(sc(NC(=O)C(F)(F)F)c2-c2nc3ccccc3s2)C1`, the Potency in test [1] was 11.3 µM (active); in [2] it was 8.96 µM (active); in test [3], 31.6 µM (active); in [5] it was 5.65 µM (active).
Regarding `CC(C)(C)OC(=O)N1CCN(c2ccc(NCc3coc(-c4ccc(C#N)cc4)c3)cc2)CC1`, the Potency is 0.798 µM (active) in [1], 2 µM (active) in [3] and 3.57 µM (active) in test [5]. Also, the Potency entry in [2] and in [6] was “inactive” each time.
As to `c1ccc(CN(Cc2ccccc2)Cc2nnc(-c3cc4ccccc4[nH]3)s2)cc1`, the Potency was 4 µM (active) in test [1] and 11.2 µM (active) in test [2]. In addition, the Potency result in test [3] and in [6] was “inactive” in each case.
In the case of `Cc1cc2c(s1)c1cnn(Cc3ccc(-n4cncn4)cc3)c(=O)c1n2C`, the Potency in test [1] was 25.1 µM (active); in [2] it was 14.1 µM (active); in test [5], 11.3 µM (active). Moreover, the Potency entry in test [3] and in test [6] was “inactive” in each case.
Consider `Cc1cc(N[S+](=O)([O-])c2cc3c(cc2Cl)NC(=O)CO3)ccc1Cl`, for which the Potency entry in test [1], in test [2], in test [3], in test [6] and in [5] was “inactive” in each case.
Turning to `COc1ccc(C2Nc3ccccc3C(=O)N2Cc2ccccc2)cc1COc1cccc(Cl)c1` (stereo unspecified), the values for the Potency in test [1] and in test [2] were 5.01 µM (active) and 5.65 µM (active), respectively. In addition, the Potency result in test [3], in [6] and in [5] was “inactive” in each case.
One may read the viability as a read-out of living cells in per cent, often relative to untreated cells. Consider `COc1ccc(-n2cnc3cc(C(=O)N4CCCCC4)ccc32)cc1`, for which the Potency result in test [1], in test [2], in test [3], in test [6], in test [5] and in test [8] was “inactive” each time. In addition, the Potency result in test [10], in test [11], in [12] and in test [13] was “inactive” each time. In addition, the viability in [7] was 112%. Further, in [9], the Potency was 18.6 µM (active).
On to `CC(C)c1ccccc1-c1nc(NCC2CCN(c3cccnc3)CC2)c2ccccc2n1`, for which the Potency result in test [1], in [2], in [3] and in [6] was “inactive” each time.
As for `Cc1cc(N[S+](=O)([O-])c2ccc(NC(=O)Cc3ccc4nccnc4c3)cc2)no1`, the Potency result in [1], in test [2], in test [3] and in [6] was “inactive” each time.
As for `N#Cc1c(-c2ccc(O)cc2)no[n+]1[O-]`, the Potency result in test [1], in test [3] and in [6] was “inactive” in each case. Besides, the Potency in [2] is 12.7 µM (active).
Turning to `CNC(=O)c1cc(Oc2ccc3nc(N[C@@H]4CCCC[C@H]4O)sc3c2)ccn1`, the Potency entry in test [1], in [3], in test [6], in test [11] and in [13] was “inactive” each time. The Potency is 10.1 µM (active) in [2], 20.9 µM (active) in test [7] and 14.8 µM (active) in [12].
Consider `O=C(Nc1ccc2ccccc2c1)Nc1nnc(Br)s1`, for which the Potency in test [1] was 7.94 µM (active); in test [2], 15.8 µM (active). Moreover, the Potency entry in test [3] and in [6] was “inactive” throughout.
Regarding `COc1ccccc1-c1no[n+]([O-])c1C#N`, the Potency result in [1], in [3], in test [6] and in test [5] was “inactive” each time. Moreover, in test [2], the Potency is 3.18 µM (active).
For the molecule `O=S(=O)(NCCCCCCNS(=O)(=O)c1c(F)cccc1F)c1ccc2c(c1)OCCO2`, the Potency result in [1], in test [3] and in [6] was “inactive” throughout. Further, the Potency in test [2] is 5.01 µM (active); in [5] it was 8.96 µM (active).
On to `N#Cc1nc(Nc2cccc(F)c2)nc(NC2CCCC2)n1`, for which the Potency in test [1] was 1.78 µM (active); in test [2], 3.55 µM (active). Further, the Potency result in test [3] and in test [6] was “inactive” throughout.
With `N#Cc1nc(Nc2ccccc2)nc(NC2CCCC2)n1`, the Potency in test [1] was 1.78 µM (active); in test [2], 0.631 µM (active). Further, the Potency entry in [3] and in test [6] was “inactive” each time.
For `COc1ccc(C(=O)N(Cc2ccccc2)Cc2ccc(OC)c(COc3ccc(NC(C)=O)cc3)c2)c(O)c1`, the Potency entry in test [1], in [2], in test [3] and in [6] was “inactive” in each case.
Turning to `Cn1nnnc1Sc1ncnc2scc(-c3cccc(Br)c3)c12`, the Potency result in [1], in test [2], in test [3], in test [6] and in test [5] was “inactive” in each case.
Regarding `Cc1nc(C2=NC(c3ccccc3Cl)C3=C(CCCC3=O)N2)cs1` (stereo unspecified), the Potency entry in [1], in [2], in test [3] and in test [6] was “inactive” throughout.
With `Cc1ccc(NC(=O)CN2C(=O)N/C(=C\c3cccn3-c3ccc(P(=O)(O)O)cc3)C2=O)cc1`, the Potency entry in test [1], in [2], in [3], in [6] and in test [5] was “inactive” each time.
Regarding `O=C([C@H](Cc1ccc(O[S+](=O)([O-])c2cccc3cccnc23)cc1)N[S+](=O)([O-])c1ccccn1)N1CCN(c2ccccc2)CC1`, the Potency entry in test [1], in test [2], in [3] and in test [6] was “inactive” throughout.
As to `CC(C)(C)OC(=O)N1CCN(c2ccc(NCc3ccc(-c4ccc(C(C)(C)C)cc4)o3)cc2)CC1`, the Potency result in test [1], in [2] and in [3] was “inactive” each time. Moreover, the Potency in [5] is 10.1 µM (active).

These data come from PubChem BioAssay (NCATS).
